In the library only some 3.5% were active in any assay of this set; here they are far more common.
mHTT-CaM PPI inh: disrupts binding of mutant huntingtin to calmodulin; P42858; AlphaScreen His-mHTT/GST-CaM binding, luminescence; inhibition, % at 15 µM; 190,000 compounds, 3.6% hits; AID 1671202;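 further: 0% = both proteins with DMSO and 100% = one protein alone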
Pf apPOL inh: Pf-apPOL DNA polymerase inhibition; Recombinant Pf-apPOL, molecular beacon fluorescence, 1.5 h; inhibition, % at 10 µM; 210,000 compounds, 0.25% hits
Starred values were filed as active, the others as inactive. No stated cut-off is given here; in the data, active means inhibition above about 50%; inactive means the rest.

CC(C)CNC(=O)c1ccc(-c2cccs2)nc1 was read as mHTT-CaM PPI inh -5.7 and Pf apPOL inh -3.3.
For Cc1ccc(S(=O)(=O)N2CCC(n3cnc4cc(F)ccc4c3=O)CC2)cc1 the results were mHTT-CaM PPI inh -2.2 and Pf apPOL inh -0.8.
Screening Cc1ccc(NC(=O)Cc2nc(-c3ccccc3)n[nH]2)cc1C returned mHTT-CaM PPI inh -3.2 and Pf apPOL inh -3.1.
Cc1ccc(-c2csc(Nc3ccccn3)n2)cc1C was read as mHTT-CaM PPI inh 25.6 and Pf apPOL inh 4.1.
Cc1ccc(Nc2nc(-c3ccccn3)cs2)cc1 was read as mHTT-CaM PPI inh 93.0* and Pf apPOL inh -3.7.
`CCCN(C)C(=O)c1cc(-c2ccc3ccccc3c2)on1` gave mHTT-CaM PPI inh -18.9 and Pf apPOL inh -1.8.
`Cc1cccc(-n2nnc(C(=O)NCc3cccs3)c2N)c1` gave mHTT-CaM PPI inh -5.0 and Pf apPOL inh -2.4.
For CCCc1noc(-c2cccnc2N2CCCN(C(=O)c3cccc(Cl)c3)CC2)n1 the results were mHTT-CaM PPI inh -2.2 and Pf apPOL inh -0.3.
For CCOc1ccc(/C=C(\C#N)c2nc(-c3ccc(OCC)cc3)cs2)cc1 the results were mHTT-CaM PPI inh -43.1 and Pf apPOL inh -6.9.
For COc1ccc(N=c2scc(-c3ccc4c(c3)OCCO4)n2CCO)cc1 the results were mHTT-CaM PPI inh 53.0* and Pf apPOL inh -1.8.
For O=C(CNCc1cccnc1)N1c2ccccc2Sc2ccc(C(F)(F)F)cc21 the results were mHTT-CaM PPI inh 8.0 and Pf apPOL inh -6.5.
O=C(O)CC1SC(c2ccc3c(c2)OCO3)=NC1=O (centres undefined) was read as Pf apPOL inh 51.8*.
`Oc1c(C=NCc2ccccc2Cl)[nH]c2ccc(Br)c(Cl)c12` gave mHTT-CaM PPI inh 72.0* and Pf apPOL inh -4.4.
CCc1ccc(N(CC(=O)N2CCCC2)S(=O)(=O)c2ccccc2)cc1 was read as mHTT-CaM PPI inh -2.5 and Pf apPOL inh 4.6.
`OCc1nc2ccccc2n1Cc1ccc(Cl)c(Cl)c1` gave mHTT-CaM PPI inh 72.7* and Pf apPOL inh 1.3.
COc1ccc(N=C2NC(=O)/C(=C\c3ccco3)S2)cc1 was read as mHTT-CaM PPI inh 43.0 and Pf apPOL inh -21.2.
`Cn1cccc1C1CC(c2ccccc2Cl)=NN1C(=O)CN1CCCCC1` (centres undefined) gave mHTT-CaM PPI inh 93.9* and Pf apPOL inh -5.0.
Screening COc1ccc(Cl)cc1N(CC(=O)N1CCN(Cc2ccccc2)CC1)S(C)(=O)=O returned mHTT-CaM PPI inh 20.5 and Pf apPOL inh -0.7.
`O=C(c1cc2ccccc2[nH]1)N1CCN(Cc2csc(-c3ccccc3)n2)CC1` gave mHTT-CaM PPI inh 66.5* and Pf apPOL inh -9.6.
Cc1c(C)n(CC(O)CNc2ccc(Br)cc2)c2ccccc12 (centres undefined) was read as mHTT-CaM PPI inh 100.0* and Pf apPOL inh 6.0.
CCOc1cc(/C=C2/C(=O)N(c3ccccc3)N=C2C)ccc1O was read as mHTT-CaM PPI inh 43.0 and Pf apPOL inh 8.1.
Cc1ccsc1/C=C1\SC(c2ccccc2)=NC1=O was read as mHTT-CaM PPI inh 41.0 and Pf apPOL inh -2.1.
For O=c1oc2ccc(Cl)cc2n1CNc1ccccc1 the results were mHTT-CaM PPI inh 6.0 and Pf apPOL inh -20.2.
For Cc1cc(C)c(S(=O)(=O)N2CCC3(CC2)NCCN=C3NC2CCCCC2)c(C)c1 the results were mHTT-CaM PPI inh 7.5 and Pf apPOL inh -3.9.
For COc1ccc(Cl)cc1S(=O)(=O)n1nnc2ccccc21 the results were mHTT-CaM PPI inh 18.0 and Pf apPOL inh -0.7.
Cc1ccc(S(=O)(=O)Nc2cccc3ccc(-n4nc(C)cc4C)nc23)cc1 was read as mHTT-CaM PPI inh 0.7 and Pf apPOL inh 60.3*.
Screening COc1ccc(C2CC(c3cc(F)ccc3O)=NN2)c(OC)c1 (centres undefined) returned mHTT-CaM PPI inh 55.8* and Pf apPOL inh -10.3.
O=C(Nc1ccccc1Cl)c1ncn[nH]1 was read as mHTT-CaM PPI inh 25.5 and Pf apPOL inh -3.2.
Screening CCCNC(=O)C1CCc2sc(C(=O)N3CCCC3)cc2C1 (centres undefined) returned mHTT-CaM PPI inh 1.2 and Pf apPOL inh -6.6.
Screening CC(=O)N1CCCN(C2=NS(=O)(=O)C(c3ccc(F)cc3)=C2C)CC1 returned mHTT-CaM PPI inh -3.1 and Pf apPOL inh 4.1.
Screening O=C(Nc1c2c(nn1-c1ccc([N+](=O)[O-])cc1)CS(=O)(=O)C2)c1cccc(Br)c1 returned mHTT-CaM PPI inh 4.0 and Pf apPOL inh -4.2.
Screening Cc1cc(OCCNCCO)cc(C)c1Cl returned mHTT-CaM PPI inh 3.8 and Pf apPOL inh -1.6.
`Cc1ccc(CNC(=O)N2CCC(n3c(-c4ccoc4)nc4cccnc43)C2)cc1` (centres undefined) gave mHTT-CaM PPI inh 63.8* and Pf apPOL inh 0.0.
`CCOc1cc(C(=O)Nc2ccc(N3CCCC3)cc2)cc(OCC)c1OCC` gave mHTT-CaM PPI inh 79.0* and Pf apPOL inh -8.3.
COc1ccc(NC(=O)C2CC(=O)N(c3cccc(NC(C)=O)c3)C2)cc1 (centres undefined) was read as mHTT-CaM PPI inh 0.3 and Pf apPOL inh 1.6.
Cc1ccccc1OCC(=O)N1N=C(c2ccc(Br)cc2)CC1(O)C(F)(F)F (centres undefined) was read as mHTT-CaM PPI inh 93.0* and Pf apPOL inh 1.1.
COc1ccc(/C=C2\C(=O)c3ccccc3C2=C(C#N)C#N)cc1OC was read as mHTT-CaM PPI inh 92.0* and Pf apPOL inh -1.3.
`COc1ccc(S(=O)(=O)NCc2ccc3c(c2)OCO3)cc1OC` gave mHTT-CaM PPI inh 4.0 and Pf apPOL inh -2.6.
For Cc1ccc(N2NC(=O)/C(=C\c3ccccc3OCc3ccccc3)C2=O)cc1Cl the results were mHTT-CaM PPI inh 17.0 and Pf apPOL inh 0.6.
O=C(Nc1ccccc1)ONC(=Nc1ccc(OC(F)(F)F)cc1)c1c(Cl)cccc1Cl was read as Pf apPOL inh -4.7.
`CCOc1ccc(C2=C/C(=C/c3ccc(C)c(OC)c3)C(=O)O2)cc1` gave mHTT-CaM PPI inh -14.0 and Pf apPOL inh 3.1.
For COc1ccc(C2=NC3(CCCCCC3)N(CC(=O)Nc3ccc(Cl)cc3)C2=O)cc1 the results were mHTT-CaM PPI inh 90.2* and Pf apPOL inh -3.3.
`O=C1CSC(c2ccc([N+](=O)[O-])cc2)N1c1ccc(Oc2ccccc2)cc1` (centres undefined) gave mHTT-CaM PPI inh 75.0* and Pf apPOL inh -2.2.
COc1cc(C(=O)N2CCC(n3c(-c4ccoc4)nc4cccnc43)C2)ccc1C (centres undefined) was read as mHTT-CaM PPI inh 47.3 and Pf apPOL inh -2.2.
Screening CCSc1nccc(=O)[nH]1 returned mHTT-CaM PPI inh -9.1 and Pf apPOL inh 5.6.
`CC(C)N1CCN(C2=Nc3ccccc3Oc3ccc(NC(=O)C4CC4)cc32)CC1` gave mHTT-CaM PPI inh 15.4 and Pf apPOL inh -3.2.
C/C(=C\c1ccccc1)CN1CC(C)OC(C)C1 (centres undefined) was read as mHTT-CaM PPI inh -9.7 and Pf apPOL inh -3.1.
For Cc1cc(C)cc(N2CCC(NC(=O)Cc3ccc(F)cc3)C2=O)c1 (centres undefined) the results were mHTT-CaM PPI inh -3.3 and Pf apPOL inh 1.0.
Cc1noc(C2CCCCN2Cc2nc(-c3ccc(F)cc3)no2)n1 (centres undefined) was read as mHTT-CaM PPI inh -1.6 and Pf apPOL inh 0.1.
For Cc1cc(-c2nnc(NC(=O)c3ccn(C)n3)o2)c(C)o1 the results were mHTT-CaM PPI inh 67.5* and Pf apPOL inh -6.4.
Cc1ccc(NC(=O)C2CC(=O)N(C3CCCCC3)C2)cc1 (centres undefined) was read as mHTT-CaM PPI inh 6.2 and Pf apPOL inh -5.1.
Screening N#Cc1ccc(-c2ccco2)[nH]c1=O returned Pf apPOL inh 32.6.

Screening results (PubChem BioAssay)
